High-throughput results from PubChem BioAssay.
Hits are enriched below; roughly 9.7% of the tested compounds scored in any of these assays.
BAP1 inh = blocks human BAP1 ubiquitin-AMC hydrolysis | Q92560 | 72,000 compounds, 0.48% hits | AID 436 | calls only at 20 µM | recombinant BAP1, Ub-AMC hydrolysis fluorescence kinetic; stronger effect = lower value;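 active = activity remaining at or below 50% of control, provided the compound also passes the data quality filters; inactive = the rest, including low values that fail the filters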;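 also: 100% = DMSO wells rate and 0% = substrate alone blank rate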
Target sequence (Q92560 whole entry, looked up): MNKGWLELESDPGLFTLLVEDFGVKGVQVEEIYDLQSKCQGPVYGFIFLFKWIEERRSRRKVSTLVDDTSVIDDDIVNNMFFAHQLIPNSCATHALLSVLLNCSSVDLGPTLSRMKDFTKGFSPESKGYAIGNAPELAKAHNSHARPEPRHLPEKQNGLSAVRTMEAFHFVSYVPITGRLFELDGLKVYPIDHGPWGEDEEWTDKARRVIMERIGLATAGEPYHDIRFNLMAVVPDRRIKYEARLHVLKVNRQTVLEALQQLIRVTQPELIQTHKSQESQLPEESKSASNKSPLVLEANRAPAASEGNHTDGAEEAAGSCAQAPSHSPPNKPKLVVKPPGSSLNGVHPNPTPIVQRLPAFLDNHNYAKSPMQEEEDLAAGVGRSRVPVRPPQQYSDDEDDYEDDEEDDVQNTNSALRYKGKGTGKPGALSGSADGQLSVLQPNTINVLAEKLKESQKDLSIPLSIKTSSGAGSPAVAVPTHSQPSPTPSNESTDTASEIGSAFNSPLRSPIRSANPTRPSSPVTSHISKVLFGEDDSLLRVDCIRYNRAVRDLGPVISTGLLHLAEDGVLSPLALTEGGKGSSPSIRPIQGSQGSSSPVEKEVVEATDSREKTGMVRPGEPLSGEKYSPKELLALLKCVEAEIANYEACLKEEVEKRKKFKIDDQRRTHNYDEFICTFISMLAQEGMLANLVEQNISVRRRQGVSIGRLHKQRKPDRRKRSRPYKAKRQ
WNV protease inh = WNV NS2B-NS3 proteinase inhibition; P06935; WNV NS2B-NS3 protease, fluorogenic substrate Ex360/Em465; stronger effect = lower value; z-score (concentration not given with the values); 65,000 compounds, 0.18% hits; AID 577; in the data active = z-score below about -3
Abs 340nm = compound absorbs light at 340 nm. compound absorbance at 340 nm, fold over control. fold change at 10 µM. 65,000 tested, under 10 active. AID 708;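 active = at 10 µM dose, initial 340 nm absorbance at least 2 fold that of control wells; inactive = change under 2 fold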;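 also: initial absorbance extrapolated from kinetic A340 decline of NADH oxidation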
Fluor 339 460 = intrinsic fluorescence of library compounds, ex339/em460 – biochemical, MLSMR library, data from DPM-DC assay, artefact control, profiling panel; compound autofluorescence, ex339/em460 nm, NADH buffer; stronger effect = higher value; 1 = no-compound wells, NADH background; 65,000 compounds, 5.5% hits; AID 709; fluorescence fold increase at 10 µM;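 active = at 10 µM, mean starting fluorescence two-fold or more over control wells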;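 also: signal is the first read of a kinetic run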
M1 ag = agonists of M1 muscarinic receptor; CHO-M1 cells, Fluo-4 calcium fluorescence, agonist mode; stronger effect = higher value; AID 626; B-score at 10 µM; 64,000 compounds, 3% hits;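 active = fluorescence rise, raw or as B-score row- and column-corrected plate score, outside the 99.7% band of its plate's samples, either direction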
M1 antagonist = blocks the rat M1 muscarinic receptor response to acetylcholine. P08482. 64,000 compounds, 3.4% hits. AID 628. CHO-M1 cells, Fluo-4 calcium, ACh EC80 antagonist mode; stronger effect = lower value. B-score at 10 µM;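 active = calcium fluorescence response, raw or row-and-column corrected B-score, differing from the plate sample mean either way at a set confidence level, mostly lower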
* hit, by the source's call; i = inactive; . = no result shown; + = active, no number.

SMILES | BAP1 inh | WNV protease inh | Abs 340nm | Fluor 339 460 | M1 ag | M1 antagonist
CCn1c(SCC(=O)N2CCCc3ccccc32)nc2cccnc21 | i | 1.7 | 1.1 | 1.1 | -1.3 | -0.26
O=C(NC1CCCCC1)c1cc(-c2ccco2)on1 | i | 0.13 | 0.98 | 1.1 | -0.25 | -0.44
Cc1c(OCc2ccc(C(=O)O)o2)ccc2c3c(c(=O)oc12)CCC3 | . | 0.42 | 1.1 | 2.1* | -0.24 | -0.14
CCc1nc(N)c(C#N)c(-c2cccn2C)c1C | i | -6.8* | 1.1 | 1.2 | -0.1 | 0.16
CCOC(=O)N1CCC(NC(=O)c2cc3cc4cc(OC)ccc4nc3o2)CC1 | i | -0.0058 | 1.1 | 5.1* | 5.2 | -0.94
Cc1cc(C(=O)Nc2ccc(N(C)C)cc2)c(C)o1 | i | . | . | . | . | .
CCCOc1ccc(-c2nc(C#N)c(N3CCN(CC)CC3)o2)cc1 | . | 0.51 | 1.1 | 3.4* | 0.97 | 0.58
CCOc1ccc2[nH]c(=O)c(CN(Cc3cccs3)Cc3nnnn3C(C)(C)CC)cc2c1 | . | 0.71 | 1 | 2.6* | 0.92 | 0.77
Cc1cc(NCCN2CCCCC2)n2c(nc3ccccc32)c1C#N | . | 0.84 | 0.99 | 2.7* | -0.19 | 0.76
CCOC(=O)N1CCN(C(=O)C2CCC(C(=O)N3CCN(C(=O)OCC)CC3)CC2)CC1 (stereo not given) | i | -0.82 | 1.1 | 1.1 | 0.0027 | 1.7
Cc1cc2c(cc(C(=O)N3CCC(C(=O)NC4CCCC4)CC3)n2Cc2c(F)cccc2Cl)o1 | i | 1.6 | 1 | 1 | 6.2* | 0.063
COCc1[nH]nc2c1C(c1ccccc1OC)C(C#N)=C(N)O2 (stereo not given) | i | 0.22 | 1 | 1.1 | -0.77 | 0.45
COC(=O)c1[nH]c2cccc(Cl)c2c1NC(=O)CN1CCCCC1C (stereo not given) | i | -0.51 | 1 | 1.2 | 0.47 | 0.53
Cc1ccccc1OCC(=O)Nc1ccc(OC(C)C)cc1 | i | . | . | . | . | .
Clc1ccc(C2Oc3ccccc3C3CC(c4ccccc4)=NN32)cc1 (stereo not given) | i | . | . | . | . | .
C=CCN1C(c2ccccc2)=CS/C1=C(\C#N)c1nnc2n1CCCCC2 | i | -0.99 | 1.1 | 0.96 | 0.26 | 0.13
O=C(c1cccc(S(=O)(=O)NC2CCCCCC2)c1)N1CCCc2ccccc21 | i | . | . | . | . | .
COCCN(CCOC)Cc1c(O)ccc2c3c(c(=O)oc12)CCC3 | . | 9.7 | 1.2 | 2* | 0.019 | -1.7
Cc1cc(=O)oc2c(CN3CCN(C)CC3)c(O)c(Cl)cc12 | . | 6.1 | 1 | 2.5* | -0.31 | 0.05
COc1ccc(C(=O)c2sc3nc(N)c(C#N)c(-c4ccc(OC)cc4)c3c2N)cc1 | i | . | . | . | . | .
COc1ccc(S(=O)(=O)n2nc(OC(=O)c3ccco3)cc2N)cc1 | i | -7.7* | 1 | 1.1 | -0.19 | -0.12
COc1ccc(C2CC(C(F)(F)F)n3ncc(C(=O)NCC4CCCO4)c3N2)cc1OC (stereo not given) | i | 0.82 | 1 | 1.1 | 0.34 | 0.26
Cc1nn(CCC(=O)O)c2nc(-c3cccnc3)cc(C(F)(F)F)c12 | . | -1.5 | 1.1 | 4.9* | 0.41 | 0.011
O=c1[nH]c2cc3c(cc2cc1CN(Cc1ccccc1)Cc1nnnn1Cc1ccco1)OCCO3 | i | -0.65 | 1 | 2.5* | 0.15 | -0.016
COc1ccc(C2C3=C(CCCC3=O)Nc3nc4ccccc4n32)cc1OC (stereo not given) | . | 0.45 | 1.2 | 3* | 0.39 | 1.1
SMILES | BAP1 inh | WNV protease inh | Abs 340nm | Fluor 339 460 | M1 ag | M1 antagonist
Cc1ccc(-c2csc3nnc(SCC(=O)NCc4ccc5c(c4)OCO5)n23)cc1 | i | -0.14 | 0.99 | 1.1 | 8.7* | -0.25
CCS(=O)(=O)N(C)c1ccc([N+](=O)[O-])cc1 | i | . | . | . | . | .
COc1ccc2cc3cc(C(=O)Nc4ccc5c(c4)OCO5)oc3nc2c1 | i | 0.03 | 1.1 | 1.3 | -0.37 | 0.52
N#Cc1nc(-c2ccc(Cl)cc2)oc1N1CCCCC1 | . | 0.43 | 1.1 | 2.4* | -0.45 | -1.2
COc1cc([N+](=O)[O-])cc(C=Nc2cccc(C(=O)Nc3cccc4ccccc34)c2)c1O | i | . | . | . | . | .
CCc1cc2c(=S)c(-c3ccccc3)c(C)oc2cc1OC | i | . | . | . | . | .
CC(C)(C)NC(=O)CN(C(=O)C1(C)CC(=O)N=C2C=CC=CN21)C1CCCC1 (stereo not given) | i | -0.22 | 1.1 | 3.8* | 0.29 | 0.52
CCOC(=O)N1CCC(NC(=O)c2ccc3c(c2)N(CC)CCS3)CC1 | i | 1.3 | 0.99 | 2.4* | 0.043 | -0.22
CCOc1cc2[nH]c(=O)n(CCCN3CCCC3=O)c(=O)c2cc1OCC | i | 0.85 | 1 | 2.3* | -0.11 | 0.75
COc1cc(-c2nnc(-c3ccco3)o2)ccc1OCc1ccccc1 | . | 0.36 | 1.1 | 3.6* | 0.17 | -0.91
c1ccc2oc(-c3nn4c(Cn5cnc6ccccc65)nnc4s3)cc2c1 | . | 0.69 | 1.1 | 2.2* | 0.026 | -0.14
O=C(O)c1ccccc1C(=O)NCc1cccnc1 | i | 0.04 | 0.99 | 1 | -0.021 | 0.18
N#Cc1nc(-c2ccccc2)oc1NCCN1CCCCC1 | i | 1.1 | 1.1 | 3.8* | 1.9 | 1.2
COC(=O)c1ccc(COc2ccc(C3C4=C(CCCC4=O)Nc4onc(C)c43)cc2)cc1 (stereo not given) | . | 0.67 | 1 | 2.4* | 0.31 | 0.094
Cc1ccc(C(=O)CSc2nnc(-c3ccco3)n2Cc2ccccc2)cc1 | i | 0.74 | 1 | 1 | -0.011 | -1.2
Cc1cc2c(cc1C)NC(c1c(C)n(C)n(-c3ccccc3)c1=O)C1=C(CC(C)(C)CC1=O)N2 (stereo not given) | i | . | 1.1 | 2.6* | 47* | -0.38
O=C1Nc2ccc(S(=O)(=O)NCc3ccco3)c3cccc1c23 | i | -0.86 | 1.1 | 2.2* | -1.5 | -0.53
CC(=O)N1CCN(c2nc(CC(C)C)c3c(c2C#N)CCC3)CC1 | i | -0.02 | 1 | 2.3* | -0.85 | -0.85
COc1ccc(C(=O)Nc2cccc(NC(=O)c3cccc(Cl)c3)c2)cc1[N+](=O)[O-] | i | . | . | . | . | .
Cc1ccccc1Cc1c(C)nc2c(C(=O)NCc3ccco3)cnn2c1C | i | 1.1 | 1.1 | 3.3* | 0.93 | -0.12
O=C(CN1C(=O)c2ccccc2C1=O)Nc1ccc(Br)c(C(=O)c2ccccc2Cl)c1 | i | . | . | . | . | .
CC(C)C(NS(=O)(=O)c1ccc2c3c(cccc13)C(=O)N2)C(=O)O (stereo not given) | i | -0.34 | 1.1 | 2.2* | 0.15 | -0.076
COc1ccccc1NC(=O)C1CCCCC1 | i | -0.41 | 1.1 | 1.1 | 0.9 | 0.33
CC1=C(C(=O)Nc2ccccc2)C(c2ccc(C(F)(F)F)cc2)NC(=S)N1 (stereo not given) | i | . | . | . | . | .
CCOc1cccc(C2NC(=O)NC(C)=C2C(=O)OCC(Cl)(Cl)Cl)c1 (stereo not given) | i | . | . | . | . | .
CC(C)(C)NC(=O)c1cccc(NC(=O)c2ccc(NC(=O)c3ccco3)cc2)c1 | i | 0.6 | 1.1 | 1.1 | 1.3 | -1.1
COc1ccc(C2=NCC(CSc3nnc(-c4ccc5c(c4)OCO5)o3)S2)cc1 (stereo not given) | . | -0.07 | 1 | 1.2 | -0.064 | -0.088
COc1cccc(C(=O)Nc2nc(-c3ccc(F)cc3)cs2)c1 | i | . | . | . | . | .
